# From PubChem BioAssay
# “And” between values parts separate entries of the source, which are not always exact repeats. Identical values can stand only once. More than one record can exist for a structure, and the calls need not agree. The source made the active and inactive calls.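 How the source made its calls, unless noted: active means inhibition at or above 50% relative to wild type and mutant plate controls; inactive means inhibition below 50%.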
# Tests used:
# [1] = inhibitors of TNFa-induced NFkB p65 translocation, primary screen, imaging, HUVEC, MLSMR starter and 10KST1 sets (AID 438;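 active means inhibition above 20% together with a positive visual image hit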;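 further: compound added about 3h40 before a 20 min TNFalpha stimulation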;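 on inhibition: signal is the nuclear over cytoplasmic p65 intensity ratio per well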); settings: HUVEC TNFa-induced p65 nuclear translocation; cell count: measured here: nuclei count (cytotoxicity indicator), at 2.08 µM; inhibition: at 2 µM, stronger effect = higher value, 0% TNFa-plus-vehicle, 100% no-TNFa wells
# [2] = endothelial E-selectin expression blockers – imaging, HUVEC, immunofluorescence, MLSMR starter and 10KST1 sets, primary screen (AID 487;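 active means visually confirmed hit in the image check and inhibition above 20%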;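 on inhibition: signal is fraction of cell area covered by stained E-selectin grains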;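 on nuclei count: 100% = median nuclei count of all wells on the same plate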); settings: HUVEC TNFalpha-induced E-selectin immunofluorescence imaging, at 2 µM; inhibition: stronger effect = higher value; nuclei count: measured here: cell number, toxicity
# [3] = Primary imaging screen for DUSP6 inhibitors that restore phospho-Erk in transfected HeLa cells, chemical complementation (AID 609;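 active means compounds giving at least 50% inhibition in the cell-based MKP-3 phosphatase rescue imaging test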;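 on inhibition: phospho-Erk level distribution per well compared with pooled transfected vehicle control wells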); settings: HeLa MKP-3 transfected, phospho-Erk imaging KS statistic, at 10 µM, cells stimulated with TPA for 15 min
# [4] = target: Dual specificity protein phosphatase 6 (Homo sapiens) (UniProt Q16828); assay: as above; settings: HeLa MKP-3 transfected, phospho-Erk imaging KS statistic; at 10 µM; stronger effect = higher value; cells stimulated with TPA for 15 min
# [5] = target: Voltage-gated potassium channel subunit beta-2 (Rattus norvegicus) (UniProt P62483); assay: inhibitors of rat Kvbeta2 reductase activity – biochemical, NADPH fluorescence, primary screen (AID 622;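 active means fluorescence slope higher than the sample average by over 3 SD, cut at about -0.22 in these data, passing the limit was not always enough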;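 further: slope of raw intensity against log time taken from 70 to 1610 s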); settings: recombinant KvBeta, 4-cyanobenzaldehyde reduction, at 10 µM, stronger effect = higher value
# [6] = target: Voltage-gated potassium channel subunit beta-2 (Rattus norvegicus) (UniProt P62483); assay: enhancers of rat Kvbeta2 NADPH turnover – biochemical, NADPH fluorescence, primary screen (AID 623;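 active means NADPH fluorescence slope more negative than the mean of all samples by about 3 SD, 99.7% confidence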;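 further: fluorescence intensity change per second fitted from 20 to 320 s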); settings: Recombinant KvBeta, NADPH fluorescence decrease slope, 10 min; at 10 µM; stronger effect = lower value
# [7] = target: Alpha-2C adrenergic receptor (Homo sapiens) (UniProt P18825); assay: compounds altering alpha2C-coupled GIRK flux – cell-based, HEK293 alpha2C/GIRK1/2, thallium flux, primary screen (AID 624;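 active means fluorescence slope after compound addition differing from the mean of all screened samples at 99.7% confidence, in either direction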;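 further: slope of fluorescence ratio to pre-addition baseline per second over 15 to 24 s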); settings: thallium flux BTC fluorescence, at 10 µM, actives lie on both sides
# [8] = loss of swimming-algae plug formation – whole organism, Chlamydomonas reinhardtii, WT vs cilia-less mutant, absorbance, 96-well, primary screen (AID 463189); settings: Chlamydomonas reinhardtii gravitaxis, OD600 absorbance, 2 days; at 10 µM; stronger effect = higher value;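 further: 0% = wild type cc124 cells in DMSO and 100% = ciliumless bld1 mutant cells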
# [9] = inhibitors of larval lipid processing in zebrafish, primary screen, whole organism, PED6 fluorescence, gall bladder and intestine (AID 686;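 active means a full or partial loss of lipid-probe fluorescence in the fish gall bladder, intestine or both, judged by eye; inactive means no fluorescence loss, or compound toxic to the fish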;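 further: larvae 5 to 7 days old with five fish per well; signal comes from phospholipase A2 cleavage of quenched PED6 carried via bile; overnight exposure to compound and PED6 before scoring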); settings: Zebrafish larvae PED6 lipid processing, fluorescence scoring; screened at 20 µM (by protocol)
# [10] = blockers of RIG-like receptor reporter activation – cell-based, Sendai virus stimulus, luciferase, 10K MLSCN set, TLR/RLR signaling modifier project, primary screen (AID 602276;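 active means inhibition at or above 50% at 10 µM; inactive means inhibition below 50%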;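 further: firefly luciferase from ISG56 promoter only with Renilla not read in this screen; 0% = Sendai virus plus DMSO and 100% = medium plus DMSO without virus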); settings: HEK293 RL24 IRF3 luciferase reporter, at 10 µM, stronger effect = higher value
# [11] = TLR3 IRF3 reporter activation blockers – cell-based, poly I:C stimulus, luciferase, 10K MLSCN set, primary screen (AID 602277;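 active means inhibition of the reporter signal at or above 50%; inactive means inhibition below 50%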); settings: HEK293-TLR3 RL24 IRF3 luciferase reporter, at 10 µM, stronger effect = higher value
# [12] = measured here: cell density z-score
# [13] = measured here: nuclear c-Myc green intensity z-score
# [14] = measured here: nuclear pErk red intensity z-score, stronger effect = higher value
# Alpha-2C adrenergic receptor (Homo sapiens), sequence (P18825 whole entry, looked up): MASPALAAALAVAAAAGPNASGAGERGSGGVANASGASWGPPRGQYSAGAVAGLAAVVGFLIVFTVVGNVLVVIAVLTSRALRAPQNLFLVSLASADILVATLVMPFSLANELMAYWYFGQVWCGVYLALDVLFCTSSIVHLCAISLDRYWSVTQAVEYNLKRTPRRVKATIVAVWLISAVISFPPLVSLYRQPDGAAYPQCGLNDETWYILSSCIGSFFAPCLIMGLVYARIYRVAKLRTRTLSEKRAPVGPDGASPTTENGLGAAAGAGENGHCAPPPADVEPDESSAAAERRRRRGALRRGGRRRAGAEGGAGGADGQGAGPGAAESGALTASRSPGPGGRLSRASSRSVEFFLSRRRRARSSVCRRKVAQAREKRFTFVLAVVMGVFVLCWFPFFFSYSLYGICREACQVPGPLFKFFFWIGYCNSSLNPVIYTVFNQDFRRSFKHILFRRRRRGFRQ
# Dual specificity protein phosphatase 6 (Homo sapiens), sequence (Q16828 whole entry, looked up): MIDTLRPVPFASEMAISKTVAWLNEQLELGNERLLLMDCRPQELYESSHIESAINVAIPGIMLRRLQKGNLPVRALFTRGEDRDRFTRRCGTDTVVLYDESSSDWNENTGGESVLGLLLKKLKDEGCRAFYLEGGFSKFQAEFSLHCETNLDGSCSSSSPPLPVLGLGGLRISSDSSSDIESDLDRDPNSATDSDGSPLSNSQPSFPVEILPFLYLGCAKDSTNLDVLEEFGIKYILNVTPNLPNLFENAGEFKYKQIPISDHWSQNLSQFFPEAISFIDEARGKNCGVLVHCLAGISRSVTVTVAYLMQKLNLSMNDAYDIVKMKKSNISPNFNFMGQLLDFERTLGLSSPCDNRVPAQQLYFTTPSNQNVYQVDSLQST
# Voltage-gated potassium channel subunit beta-2 (Rattus norvegicus), sequence (P62483 whole entry, looked up): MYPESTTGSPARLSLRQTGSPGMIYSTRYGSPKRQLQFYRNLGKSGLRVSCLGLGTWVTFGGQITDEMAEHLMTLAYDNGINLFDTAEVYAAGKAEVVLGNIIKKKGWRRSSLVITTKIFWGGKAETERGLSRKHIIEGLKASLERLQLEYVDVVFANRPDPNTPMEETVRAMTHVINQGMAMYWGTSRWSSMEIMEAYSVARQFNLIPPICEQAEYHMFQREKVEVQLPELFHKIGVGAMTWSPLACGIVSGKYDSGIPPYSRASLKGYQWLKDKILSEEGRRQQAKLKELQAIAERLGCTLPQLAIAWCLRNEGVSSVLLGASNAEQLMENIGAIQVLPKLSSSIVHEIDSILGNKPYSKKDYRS
SMILES,cell count [1],inhibition [1],inhibition [2],nuclei count [2],"z-score [3, 12]","z-score [3, 13]","z-score [3, 14]",inhibition [4],fluorescence slope [5],NADPH fluorescence slope [6],slope [7],inhibition [8],outcome [9],inhibition [10],inhibition [11]
CC1=CC(c2ccccc2)n2nc(N3C(=O)C4CC=CCC4C3=O)nc2N1 (stereo not given),367,-3.2% (inactive),-63.7% (inactive),153%,0.978,-0.382,-0.0463,-5.26% (inactive),-0.41 (inactive),-0.000143 (inactive),0.00753 (inactive),-3.33% (inactive),,,
CC(C)Cc1nc2n[nH]c(N)c2c2c1CCC2,325,-3.7% (inactive),-87.6% (inactive),149%,0.414,-0.778,-0.647,-1.75% (inactive),-0.43 (inactive),-8.3e-05 (inactive),0.0075 (inactive),8.43% (inactive),,,
COc1ccc(/C(O)=C2/C(=O)C(=O)N(CCN3CCOCC3)C2c2ccccn2)cc1OC (stereo not given),409,-7.4% (inactive),-125% (inactive),158%,1.75,-1.41,1.12,15.8% (inactive),-0.419 (inactive),-9.3e-05 (inactive),0.00847 (inactive),6.74% (inactive),,,
CCCc1cc(=O)oc2c(CN3CCCC3)c(O)c(Cl)cc12,371,-2.3% (inactive),-95.9% (inactive),144%,0.942,-0.732,0.231,22.8% (inactive),-0.172 (inactive),-2.5e-06 (inactive),0.00449 (inactive),-0.278% (inactive),,,
CC1(C)CC(NC(=O)C23CCC(C)(/C(=N/O)C2)C3(C)C)CC(C)(C)N1 (stereo not given),378,-8.3% (inactive),-45.2% (inactive),179%,-1.2,0.0129,1.59,-14% (inactive),-0.399 (inactive),-0.000147 (inactive),0.00577 (inactive),-6.59% (inactive),,,
CC(C)(C)c1ccc(C(O)CCCN2CCC(C(O)(c3ccccc3)c3ccccc3)CC2)cc1 (stereo not given),520,6.8% (inactive),-51.1% (inactive),108%,0.975,0.958,-1.3,21.2% (inactive),,,0.00381 (inactive),24.3% (inactive) and 153% (active),inactive,25.2% (inactive),30% (inactive)
CC(C)Oc1ccc2c(=O)c(-c3ccccc3)coc2c1,646,2.7% (inactive),-33.4% (inactive),124%,-1.12,-0.535,0.614,10.2% (inactive),-0.425 (inactive),-6.4e-05 (inactive),0.00497 (inactive),-9.11% (inactive),inactive,-37.9% (inactive),-186% (inactive)
N#C/C(=N\O)c1nc(-c2ccccc2)cs1,302,-1.9% (inactive),-12.9% (inactive),149%,0.00555,1.35,-0.606,1.75% (inactive),-0.418 (inactive),-0.000175 (inactive),0.00629 (inactive),2.16% (inactive),,,
Cc1ccc(N2C(=O)C3ON(c4ccccc4)C(c4ccncc4)C3C2=O)cc1 (stereo not given),381,1.9% (inactive),-70.5% (inactive),142%,-0.368,-0.198,0.0354,-8.76% (inactive),-0.416 (inactive),-0.000456 (active),0.0052 (inactive),12.5% (inactive),,,
CCOC(=O)C1=C(C)NC(C)=C(C(=O)OC)C1c1cccc(Cl)c1Cl (stereo not given),723,-6.4% (inactive),-52.9% (inactive),142%,0.529,-0.8,1.2,25.1% (inactive),-0.431 (inactive),-6.6e-05 (inactive),0.00394 (inactive),14.9% (inactive) and 24.6% (inactive),inactive,3.98% (inactive),6.81% (inactive)
Cc1ccc(N(Cc2cc3ccccc3[nH]c2=O)C(=O)c2ccco2)c(C)c1,332,-14.8% (inactive),-162% (inactive),173%,0.558,-1.26,0.6,-14% (inactive),-0.459 (inactive),-0.000111 (inactive),0.00671 (inactive),12% (inactive),,,
c1ccc(CN2CCN(c3nc(-c4ccccn4)nc4ccccc34)CC2)cc1,275,-1.9% (inactive),-134% (inactive),96.6%,0.978,-1.13,-0.507,20.2% (inactive),-0.498 (inactive),4.9e-06 (inactive),0.00604 (inactive),130% (active),,,
CN/C(=C/[N+](=O)[O-])NCCSCc1ccc(CN(C)C)o1,593,-4.1% (inactive),-23.6% (inactive),105%,1.15,-0.304,-1.85,16.8% (inactive),-0.46 (inactive),1.7e-05 (inactive),0.00584 (inactive),-22.8% (inactive),inactive,13.1% (inactive),30.9% (inactive)
CCCCc1cc(=O)oc2c(CN(C)C)c(O)c(Cl)cc12,409,-5.1% (inactive),-156% (inactive),164%,-0.211,-0.0215,0.835,-5.26% (inactive),-0.163 (inactive),2.2e-05 (inactive),0.0046 (inactive),0.735% (inactive),,,
Cc1noc(NS(=O)(=O)c2ccc(N)cc2)c1C,559,-7.4% (inactive),-149% (inactive),114%,0.375,-0.266,-1.23,5.42% (inactive),-0.478 (inactive),2.4e-05 (inactive),0.00419 (inactive),-6.69% (inactive),inactive,-9.57% (inactive),-11.4% (inactive)
COc1cc(C2C(C(=O)c3cccs3)=C(O)C(=O)N2c2cc(C)on2)ccc1O (stereo not given),340,4.6% (inactive),-93.3% (inactive),155%,0.402,-0.247,-0.385,-10.5% (inactive),-0.43 (inactive),-0.000162 (inactive),0.00517 (inactive),-10.7% (inactive),,,
CCO/C(C)=N/n1c2nc3ccccc3nc2c2c(=O)n(CC(C)C)c(C)nc21,369,1.4% (inactive),-12.8% (inactive),145%,-0.809,0.23,0.00332,14% (inactive),-0.438 (inactive),-6e-05 (inactive),0.00351 (inactive),9.95% (inactive),,,
Cc1ccc2nc(NCc3ccccc3)[nH]c2c1,360,-2.3% (inactive),-217% (inactive),171%,-0.018,-0.878,0.83,-14% (inactive),-0.447 (inactive),-0.00018 (inactive),0.00328 (inactive),24.8% (inactive),,,
Cc1ccc(N2C(=O)C3ON(c4ccccc4)C(c4ccncc4)C3C2=O)c(C)c1 (stereo not given),326,-7.9% (inactive),-152% (inactive),164%,0.138,-0.827,-0.00414,-12.3% (inactive),-0.437 (inactive),-0.000117 (inactive),0.00457 (inactive),0.697% (inactive),,,
C=CCOc1nc(-c2ccncc2)nc2ccccc12,345,4.5% (inactive),-73.4% (inactive),130%,0.583,-0.0101,-0.88,16.1% (inactive),-0.491 (inactive),-3.3e-05 (inactive),0.00589 (inactive),79.7% (active),,,
Cc1c(C)c2cc(Cl)c(O)c(CN3CCN(C)CC3)c2oc1=O,394,-6.5% (inactive),-104% (inactive),179%,-0.305,-0.256,0.789,-10.5% (inactive),-0.121 (inactive),3.5e-05 (inactive),0.00398 (inactive),14% (inactive),,,
COc1ccc(C(=O)Cn2c(Br)nc3c2c(=O)n(C)c(=O)n3C)cc1OC,296,-12.5% (inactive),28.7% (inactive),116%,-1.61,0.384,-0.0762,-1.75% (inactive),-0.471 (inactive),-1.3e-05 (inactive),0.00557 (inactive),-16.3% (inactive),,,
COc1cccc(/C(O)=C2/C(=O)C(=O)N(CCN(C)C)C2c2ccc(Br)cc2)c1 (stereo not given),321,18.1% (inactive),14.2% (inactive),102%,0.101,1.46,-0.618,-12.3% (inactive),-0.456 (inactive),7.9e-06 (inactive),0.00697 (inactive),28.7% (inactive),,,
O=C1CC(N(O)C2CC(=O)N(Cc3ccccc3)C2=O)C(=O)N1Cc1ccccc1 (stereo not given),269,-16.2% (inactive),-15% (inactive),88.9%,-0.0667,1.6,-0.253,3.5% (inactive),-0.433 (inactive),-5.6e-06 (inactive),0.0039 (inactive),13.4% (inactive),,,
COc1cccc(-c2nc(NC(C)C)c3ccccc3n2)c1O,342,-2.3% (inactive),-37.3% (inactive),152%,-0.0785,0.53,0.295,1.6e-07% (inactive),-0.436 (inactive),-0.000146 (inactive),0.00488 (inactive),75.4% (active),,,
O=c1[nH]c(-c2ccccn2)nc2ccccc12,336,-9% (inactive),-102% (inactive),126%,0.0403,0.157,-1.25,1.48% (inactive),-0.555 (inactive),-4.4e-05 (inactive),0.00479 (inactive),34.7% (inactive),,,
